Source: PubChem BioAssay (NCI)
“And” between values parts separate entries of the source, which are not always exact repeats. Equal values may be shown once. About 83,000 compounds went through this panel and 20% of them were active in at least one assay; those are over-represented in the sample as a whole.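 Assay: single dose, 48 h. Readout: percent growth (0 = no net growth; negative = cell death). Active: <10.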 Values without a mark were called inactive. The source made the active and inactive calls.

What follows are compounds tested on MDA-MB-468 breast (assay: NCI-60 one-dose screen, 48 h (100 = growth as untreated, 0 = no growth, -100 = all killed)). Details: 10 µM unless noted.

SMILES | growth
N#CCCN1C(=O)CCC1C(=O)O (stereo not drawn) | 103%
COc1ccccc1NCc1cccn1Cc1ccc(F)cc1 | 82.6%
CCOC(=O)C1=C(C)NC(SCc2cc(=O)oc3ccc(F)cc23)=N[C@@H]1c1cccc2ccccc12 | 113%
Clc1ccccc1-c1nc(Nc2nc3ccccc3s2)nc(C(Cl)(Cl)Cl)n1 | -24.6% (active)
Nc1c(C(=O)Nc2cccc3ncccc23)sc2nc3c(cc12)C(=O)CCC3 | 12.4%
COc1ccc(-c2nc3ccc(C)cc3c3c2c(=O)n(C)c(=O)n3C)cc1OC | 100%
CN1CCN(C(=S)SCCCCOc2cc(=O)oc3ccccc23)CC1 | 56.3%
O=C(CN1C=NC2C(N3CCOCC3)=NC=NC21)c1ccc(Br)cc1 (stereo not drawn) | 99%
CN(C)CC(=O)Nc1ccc2ncnc(Nc3ccc(Oc4cccc(C(F)(F)F)c4)c(Cl)c3)c2c1 | -2% (active)
CC(C)CCC[C@@H](C)[C@H]1CC[C@H]2[C@@H]3CC=C4N(c5ccccc5)C(=O)CC[C@]4(C)[C@H]3CC[C@]12C | 96.4%
NC(=S)N/N=C(\c1ccc(Br)cc1)C1CC1 | 20% and 19%
COc1ccc(-c2cc(-c3ccc(Nc4nc(Nc5ccccc5)nc(Nc5ccc(Cl)cc5)n4)cc3)nc(N)c2C#N)cc1 | -31.1% (active)
CCOC(=O)n1cc(-c2nonc2-c2cn(C)c3ccc(OC)cc23)c2cc(F)ccc21 | 87.3%
C[C@@H]1COC(Nc2ccc3ncnc(Nc4ccc(OCc5nccs5)c(Cl)c4)c3c2)=N1 | -16.4% (active)
S=c1nn[nH]n1C1CCCCC1 | 125%
COc1ccc(/C=C(/C(=O)N2CCN(c3ccc(C)cc3)CC2)c2cc(OC)c(OC)c(OC)c2)cc1N | 29.6%
Cc1[nH]c(C(=O)Nc2ccccc2OCc2cccc(C(=O)NCCN)c2)c(Cl)c1Cl | 10.7%
CCCCN(CCCC)CCCN=c1nc2c(c(N)n1-c1ccccc1)c(=S)n(-c1ccccc1)c(=S)n2-c1ccccc1 | -89.9% (active)
O=C(O)CCC(NC(=O)OCc1ccccc1)C(=O)O (stereo not drawn) | 101%
Nc1nc(-c2ccccn2)cc(-c2cc(-c3ccccn3)nc(N)n2)n1 | 98.7%
Cc1nc(Nc2cn[nH]c2C(=O)Nc2ccc(CN3CCN(C)CC3)cc2)c2ccsc2n1 | 104%
CSc1nc(NCc2ccccc2)c(C#N)c(-c2cccc([N+](=O)[O-])c2)n1 | 110%
Nc1ccccc1-c1ccc([N+](=O)[O-])cc1 | 67.5%
